This is part of a sample that, as a whole, favours compounds with a hit. Of some 79,000 tested, about 15% had one in any assay. A number with no mark means an inactive call. Activity calls are given as the source filed them. No stated cut-off is given here; in the data, active means growth inhibition above about 70%; inactive means the rest. Where a SMILES comes first, the peptide text is derived from it. [ ]: non-standard residue; d: D form. The star is where a group is joined. ξ: configuration not given here. NMeF = CN[C@@H](Cc1ccccc1)C(=O)O; NMeV = CN[C@H](C(=O)O)C(C)C; ξNMeN = CNC(CC(N)=O)C(=O)O; NMeA = CN[C@@H](C)C(=O)O; ξNMeV = CNC(C(=O)O)C(C)C; Boc = CC(C)(C)OC(=O)*

A short description of assay [1]: NCI Yeast Anticancer Drug Screen. Data for the rad50 strain (AID 155).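 Further: 0% = growth of vehicle-only cultures of the same strain.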 The conditions noted are these: S. cerevisiae rad50 strain growth inhibition; at 50.0 µM; hits give high values. The method in brief: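 Vehicle-treated cultures provide the reference for the growth inhibition reported for compound-exposed, repair-deficient yeast.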
Assay [2] can be described thus: NCI Yeast Anticancer Drug Screen. Data for the mec2-1 strain (AID 157). The conditions noted are these: S. cerevisiae mec2-1 strain, at 50.0 µM, hits give high values. The method in brief: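 mec2-1 yeast strain, carrying an alteration in DNA damage repair or cell cycle control, was exposed to compounds; growth inhibition was measured relative to vehicle-treated controls.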

A short description of assay [3]: NCI Yeast Anticancer Drug Screen. Data for the sgs1 mgt1 strain (AID 161).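 Further: 0% = growth of cultures given vehicle only.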 The conditions noted are these: S. cerevisiae sgs1 mgt1 strain, at 50.0 µM, hits give high values. The method in brief: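 Percent growth inhibition was derived by comparing compound-exposed mutant yeast with vehicle-exposed cultures. The strain carries alterations in DNA damage repair.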
Assay [4] in a line: NCI Yeast Anticancer Drug Screen. Data for the cln2 rad14 strain (AID 165).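 Further: 0% = growth equal to vehicle treated cultures.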 The conditions noted are these: S. cerevisiae cln2 rad14 strain, at 50.0 µM, hits give high values. In short, it runs like this:
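Yeast carrying cln2 and rad14 alterations (cell cycle control and DNA damage repair) were exposed to compounds. Growth inhibition was measured against vehicle-treated controls.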

Assay [5] is described as follows: NCI Yeast Anticancer Drug Screen. Data for the bub3 strain (AID 167). The conditions noted are these: S. cerevisiae bub3 mutant strain, at 50.0 µM, hits give high values. In short, it runs like this:
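Mutant yeast screening strain plus compound; vehicle-treated cultures serve as the 0% inhibition reference.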

A short description of assay [6]: NCI Yeast Anticancer Drug Screen. Data for the mlh1 rad18 strain (AID 175). The conditions noted are these: S. cerevisiae mlh1 rad18 strain growth inhibition; at 50.0 µM; hits give high values. The method in brief:
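Growth inhibition of the yeast strain was measured after compound exposure and expressed relative to vehicle-treated controls. The strain carries defined defects in DNA damage repair.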

For `CN(C)C(=O)C1OC1(C)c1ccccc1` (stereo not given), the growth inhibition in assay [1] is -7.75%; in assay [2], -5.25%; in assay [3] it was -3.35%; in assay [4] it was -20.9%; in assay [5], -1.3%; in assay [6], -7.95%.
In the case of `N=S(=O)(c1ccccc1)c1ccccc1[N+](=O)[O-]` (stereo not given), the growth inhibition in assay [1] was 41.4%; in assay [2], 17.9%; in assay [3] it was 56%; in assay [4], 49.5%; in assay [5], 19.5%; in assay [6] it was 57.2%.
Consider `COC(=O)C(=O)c1c(C(=O)OC)nc2nnc(N)n2c1C1CC1`, for which the growth inhibition in assay [1] is -5.6%; in assay [2], 11.8%; in assay [3], 7.75%; in assay [4], -17.9%; in assay [5], -5.35%; in assay [6] it was 4.25%.
As for `COc1ccc(C(=O)/C=C/c2ccc(OCCCCCCCCCCOc3ccc(/C=C/C(=O)c4ccc(OC)cc4)cc3)cc2)cc1`, the growth inhibition in assay [1] is -14.2%; in assay [2] it was -14.8%; in assay [3], -17%; in assay [4], -15.2%; in assay [5], -30.4%; in assay [6], -17.4%.
`CC(=O)OCC(OC(C)=O)C(OC(C)=O)C(/C=C/[N+](=O)[O-])OC(C)=O` (stereo not given): the growth inhibition is 9.9% in assay [1]; 3.65% in assay [2]; 2.4% in assay [3]; -24.6% in assay [4]; -3.4% in assay [5]; -2.05% in assay [6].
As for `CCc1c(CN)c(CC)c(CNC2=NCCN2)c(CC)c1CNC1=NCCN1`, the growth inhibition in assay [1] was 13.6%; in assay [2], 3.45%; in assay [3], 12.2%; in assay [4] it was 10.9%; in assay [5], 12.8%; in assay [6], 15.2%.
`CC(=O)CCc1ccc(Cl)cc1`: the growth inhibition in assay [1] is -21.6%; in assay [2], -3.55%; in assay [3], -1%; in assay [4], 3.1%; in assay [5], 5.4%; in assay [6], -4.4%.
Regarding `COC(=O)[C@H](C)N(C)C(=O)C(CC(N)=O)N(C)C(=O)[C@H](Cc1ccccc1)N(C)C(=O)[C@@H]1CCCN1C(=O)[C@H](C(C)C)N(C)C(=O)C(C(C)C)N(C)C(=O)[C@@H](NC(=O)OC(C)(C)C)C(C)C` (stereo not given in full) (Boc-V[ξNMeV][NMeV]P[NMeF][ξNMeN][NMeA]-OMe), the growth inhibition was -20.1% in assay [1]; -16.6% in assay [2]; -13.9% in assay [3]; 8.9% in assay [4]; 8.65% in assay [5]; -5.4% in assay [6].
As for `CCCCc1nc(CCCC)nc(CCCC)n1`, the growth inhibition was -6.75% in assay [1]; -14.2% in assay [2]; -12.8% in assay [3]; -2.45% in assay [4]; -2.8% in assay [5]; 1.15% in assay [6].
On to `CC(C)NC1(C#N)CCN(Cc2ccccc2)CC1`, for which the growth inhibition is -29.8% in assay [1]; -45.1% in assay [2]; -41.4% in assay [3]; 10.2% in assay [4]; -29.1% in assay [5]; -37.5% in assay [6].
As to `Nc1nc2nc3c(nc2c(=O)[nH]1)CN(c1ccc(C(=O)O)cc1)C3=O`, the growth inhibition is 19.4% in assay [1]; 5.6% in assay [2]; -5.05% in assay [3]; -7.45% in assay [4]; 14.7% in assay [5]; 11.4% in assay [6].
Regarding `c1ccc(CNC(Cc2ccccc2)c2ccc(OCc3ccccc3)cc2)cc1` (stereo not given), the growth inhibition in assay [1] was -15.2%; in assay [2], -17.6%; in assay [3] it was 4%; in assay [4], 11.8%; in assay [5] it was -10.2%; in assay [6], -10.6%.
With `O=C(Nc1ccccc1O)c1ccc(Cl)c(Cl)c1`, the growth inhibition in assay [1] was -7.6%; in assay [2], 32%; in assay [3], 33.2%; in assay [4], -23.2%; in assay [5] it was 49%; in assay [6], 36.2%.
Turning to `CS(=O)(=O)c1[nH]nc2[nH]c(=O)[nH]c(=O)c12`, the growth inhibition in assay [1] is -30.5%; in assay [2], -30.4%; in assay [3], -26.5%; in assay [4], -4.7%; in assay [5] it was -28.8%; in assay [6], 6.85%.
On to `Clc1ccc(-c2cc(-c3cc(-c4ccc(Cl)cc4Cl)n[nH]3)[nH]n2)c(Cl)c1`, for which the growth inhibition is 14.2% in assay [1]; 1.75% in assay [2]; -5.3% in assay [3]; 20.6% in assay [4]; 9.9% in assay [5]; 8.55% in assay [6].
With `CC(=O)N(C(=O)CC(=O)N1N=C(C)C(N=Nc2cccc([N+](=O)[O-])c2)C1=O)c1ccc(Cl)cc1` (stereo not given), the growth inhibition is -10.3% in assay [1]; -4.5% in assay [2]; -5.9% in assay [3]; -11.2% in assay [4]; -15.1% in assay [5]; 2% in assay [6].
Consider `CCOC(=O)C1C(=O)CC(=O)C(C(=O)OCC)C1C1CC=CCC1` (stereo not given), for which the growth inhibition is 51% in assay [1]; 69.5% in assay [2]; 78.5% (active) in assay [3]; 38.7% in assay [4]; 70.7% (active) in assay [5]; 78.5% (active) in assay [6].
`CC(=O)Oc1ccc(CC(C)C(C)Cc2ccc(OC(C)=O)c(OC(C)=O)c2)cc1OC(C)=O` (stereo not given): the growth inhibition is 51% in assay [1]; 23% in assay [2]; 50% in assay [3]; 7.4% in assay [4]; 0.5% in assay [5]; 26.5% in assay [6].
`CC(C)CCC[C@@H](C)[C@H]1CC[C@H]2[C@@H]3CC[C@H]4C[C@@H](CCC=C(c5cc(Cl)c(O)c(C(=O)O)c5)c5cc(Cl)c(O)c(C(=O)O)c5)CC[C@]4(C)[C@H]3CC[C@]12C`: the growth inhibition in assay [1] is 15.3%; in assay [2], 8.35%; in assay [3], 11.4%; in assay [4] it was -4.2%; in assay [5] it was 24.5%; in assay [6] it was -1.75%.
Turning to `O=c1cc(S(=O)(=O)Cc2ccccc2)[nH]c(=O)[nH]1`, the growth inhibition was 43% in assay [1]; 6.75% in assay [2]; 0.2% in assay [3]; -43.6% in assay [4]; 8.35% in assay [5]; 31.2% in assay [6].
`O=C1c2ccccc2-c2nc(-c3cccs3)cc3c2c1nc1ccccc13`: the growth inhibition in assay [1] is 41.2%; in assay [2] it was 21.4%; in assay [3] it was 29.1%; in assay [4], 21.9%; in assay [5], 25%; in assay [6], 36.2%.
`c1ccc(-c2cc3c(nn2)[nH]c2ccccc23)cc1`: the growth inhibition in assay [1] was 14.4%; in assay [2] it was -1.95%; in assay [3], -2.25%; in assay [4], -30.2%; in assay [5], -15.8%; in assay [6], 8.9%.
Take `CC[N+](C)(CC)CCOC(=O)C(C1=CCCCC1)C1(O)CCCCC1` (stereo not given): the growth inhibition in assay [1] is 3.05%; in assay [2], -15.8%; in assay [3], -27.5%; in assay [4], -48.9%; in assay [5] it was 2.5%; in assay [6], -16.6%.
Regarding `CSc1c(C(=O)Nc2ccc(C)cc2)c(N)nn1-c1ccccc1`, the growth inhibition is 20.8% in assay [1]; -12.3% in assay [2]; 20.4% in assay [3]; 12.8% in assay [4]; 4.35% in assay [5]; 2.7% in assay [6].
In the case of `C=C1C(=O)OC2/C=C(\C)CC(O)/C=C(/C)CC(OC(=O)C(O)(CO)C(C)S)C12` (stereo not given), the growth inhibition in assay [1] is -14%; in assay [2] it was 6.55%; in assay [3] it was -22.4%; in assay [4] it was 3%; in assay [5], -3.8%; in assay [6], -22.7%.
As for `CSc1ccc(NC(=O)Nc2ccc(Cl)cc2[N+](=O)[O-])cc1`, the growth inhibition was -4.55% in assay [1]; 40.5% in assay [2]; 13.6% in assay [3]; -6.05% in assay [4]; 17.9% in assay [5]; 20.3% in assay [6].
With `ONC1=Nc2cc(Cl)ccc2C(=S)N2CSCC12` (stereo not given), the growth inhibition was 1.55% in assay [1]; 18.6% in assay [2]; -0.25% in assay [3]; 0.45% in assay [4]; -9.8% in assay [5]; 18.8% in assay [6].
Turning to `CC(C)OC(=O)C(=O)Nc1cccc(Cl)c1`, the growth inhibition in assay [1] was -3.45%; in assay [2], -14.1%; in assay [3], -29.5%; in assay [4], -65.8%; in assay [5] it was -15.3%; in assay [6] it was -2.5%.
With `O=C1OC(=O)C2C3CC(C4OC34)C12` (stereo not given), the growth inhibition in assay [1] was -12.2%; in assay [2], 29.3%; in assay [3], -3.55%; in assay [4] it was -20.8%; in assay [5], -9.9%; in assay [6] it was 4.05%.
As for `COc1ccc(C2=CSC3=NC(C)(C)CC(C)=NN23)cc1`, the growth inhibition is -16.8% in assay [1]; -8.2% in assay [2]; 7.35% in assay [3]; 29.2% in assay [4]; 9.25% in assay [5]; -1.75% in assay [6].
Regarding `CCS(=O)CCCN1CCc2ccccc2C1` (stereo not given), the growth inhibition in assay [1] was 25.5%; in assay [2], -0.95%; in assay [3] it was 13.9%; in assay [4], -33%; in assay [5], -3%; in assay [6], -5.95%.
On to `CCCCCCCCCCCCCCCCCC(=O)OCCCC`, for which the growth inhibition in assay [1] is 6.35%; in assay [2], -9.9%; in assay [3], -20.1%; in assay [4], -20.4%; in assay [5], 0.2%; in assay [6] it was -22%.
With `O=C(O)c1ccc(C(=O)O)nc1`, the growth inhibition was -39.7% in assay [1]; -4.75% in assay [2]; 0.95% in assay [3]; -14.4% in assay [4]; 4.8% in assay [5]; -1.35% in assay [6].
With `Cc1ccc(-c2cc(=O)c3cc(C)c(C)c(C(=O)O)c3o2)cc1N`, the growth inhibition in assay [1] was -8.6%; in assay [2] it was -3.55%; in assay [3], 11.9%; in assay [4], 6.1%; in assay [5], 14.2%; in assay [6], -7.4%.
`CCn1cc2c(=O)n3ncn(-c4ccc(Br)cc4)c3nc2n1`: the growth inhibition was -8.05% in assay [1]; 9.75% in assay [2]; 3.2% in assay [3]; -16.4% in assay [4]; -28.8% in assay [5]; -12.2% in assay [6].

Values taken from PubChem BioAssay (NCI).
